Assay results taken from PubChem BioAssay.
Records with an inconclusive call do not appear. Active and inactive are the calls of the source.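 Rule for the calls, unless noted: active = viability at or below 27.92% in each of two runs, the all-compound median minus 4 SD; inconclusive = no clear call, values can overlap the other calls; inactive = the rest.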

Tests used:
[1] = Her2 expression decrease, cell viability multiplex – SKBR3 breast tumor cells, AlphaScreen, ATP viability, primary screen (AID 461;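 active = Her2 level under about 52% in both replicate screens, with viability over 70% of control, limit read from the data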;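 for Her2 level: lower value means less Her2 protein in the cells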;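 for viability: percent of carrier control wells set as 100% viability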); conditions: SKBR3 Her2 protein level, 18-24 h, measured here: SKBR3 viability, ATP luminescence, at 10 µM
[2] = target: Receptor tyrosine-protein kinase erbB-2 (Homo sapiens) (UniProt P04626); assay: as above; conditions: 18-24 h, at 10 µM, stronger effect = lower value
[3] = reduced viability of SK-BR-3 breast cancer cells – cell-based, 24 h, human, pilot screen (AID 572;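 active = viability at or below 10% of carrier control in both of two separate runs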;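 note: compound exposure lasted between 18 and 24 h rather than exactly 24 h; 100% = carrier-treated control wells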); conditions: SK-BR-3 viability, CellTiter-Glo luminescence, at 10 µM, stronger effect = lower value
[4] = HUVEC growth inhibition – cell-based, human, primary screen (AID 575;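 active = viability at or below 30% in both replicate assays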;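 note: 100% = median of untreated cell wells with 0.1% DMSO on each plate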); conditions: HUVEC proliferation, CellTiter-Glo luminescence, 72 h; at 10 µM; stronger effect = lower value
[5] = H69AR cell proliferation blockers – human, duplicate replicates, primary screen (AID 580;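 active = viability at or under a set limit in both replicates, limit being median viability minus 3 SD, cut at about 48% in these data, passing the limit was not always enough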;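 note: 100% = mean luminescence of untreated wells and 0% = no signal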); conditions: H69AR lung tumor cells viability, ATP luminescence, 72 h; at 10 µM; stronger effect = lower value
[6] = MRP1 drug-resistance reversers in H69AR cells – cell-based, doxorubicin co-treatment, pilot screen (AID 601;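 active = viability loss from added drug above about 55%, and viability with drug at most 40%, in both replicates, limit read from the data, passing the limit was not always enough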); conditions: CellTiter-Glo, 72 h, at 10 µM; for differential viability (reversal): stronger effect = higher value
[7] = yeast transport mutant growth inhibition pilot in 384-well plates, post-Golgi transport modulator project (AID 636; in the data active = inhibition above about 31%); conditions: absorbance 615 nm, about 18 h, stronger effect = higher value
[8] = growth suppression of yeast trafficking mutant, preliminary HTS, modulators of trafficking downstream of Golgi apparatus project, 1536-format plate, OD 615 nm (AID 637; in the data active = inhibition above about 30%); conditions: yeast transport mutant growth, absorbance 615 nm, 18 h; stronger effect = higher value
[9] = S. cerevisiae growth inhibition in permissive medium (OD615), pilot counter-assay for S. cerevisiae lifespan shortening project, permissive growth control (AID 705;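 active = growth inhibition above 25% in both replicates, a cutoff set 3 SD above the mean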); conditions: OD615, 24 h, at 10 µM, stronger effect = higher value
[10] = S. cerevisiae growth inhibition in restrictive medium, OD615, pilot screen, restrictive growth control, yeast lifespan reduction project (AID 706;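 active = growth inhibition above a set limit, 3 SD over mean compound inhibition, in both replicates, cut at about 43% in these data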;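 note: modified DeaD lifespan yeast strain shifted to restrictive glucose medium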); conditions: OD615, 48 h, at 10 µM, stronger effect = higher value
[11] = doxorubicin toxicity protection in MRP-1 cells – H69AR cells, CellTiter-Glo, duplicate, MRP-1 activator project, pilot screen (AID 807;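 active = viability increase at or above a cutoff of the median across tested compounds plus 3 SD, cut at about 8.5% in these data, passing the limit was not always enough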;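 note: compound pretreatment 18-22 h then 72 h combined with doxorubicin; 0% = doxorubicin alone and 100% = vehicle without doxorubicin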); conditions: H69AR viability with doxorubicin, CellTiter-Glo luminescence; at 10 µM; stronger effect = higher value
[12] = viability of HCT116 without oncogenic beta-catenin – human colon tumor cells, pilot screen (AID 823;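 active = cell viability at or below a set limit in both duplicate runs, the limit being the all-compound median minus 4 SD, cut at about 23% in these data, passing the limit was not always enough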;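 note: 0% = wells killed by 20 µM Hyamine and 100% = untreated DMSO cell wells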); conditions: HCT116 beta-catenin knockout viability, CellTiter-Glo, 60 h; at 10 µM; stronger effect = lower value
[13] = viability of PTEN-null HCT116 cells – cell-based, HCT116 clonal line, CellTiter-Glo, pilot screen (AID 824); conditions: HCT116 PTEN-deleted viability, 60 h, at 10 µM, stronger effect = lower value;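 note: 0% = 20 µM Hyamine control and 100% = vehicle cell control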
[14] = RAM pathway blockade in budding yeast – dse1pr::URA3 reporter, 5-FOA selection, pilot screen (AID 869;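 active = inhibition over a set limit, the all-compound mean plus 3 SD, in both replicate runs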;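 note: 0% = DMSO wells with no growth and 100% = 10 µM 1-NA-PP1 with full growth; RAM network block rescues cells from 5-FOA so hits raise OD615 growth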); conditions: S. cerevisiae dse1pr::URA3 5-FOA growth, OD615, 2 d; at 10 µM; stronger effect = higher value; strain carries analog-sensitive mutant Cbk1 kinase
[15] = RAM signaling pathway blockade in yeast – S. cerevisiae, Pdr1DBD-CYC8 efflux-inhibited sensitized strain, primary screen (AID 1298;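 active = RAM network inhibition above 8.4% in each of two replicates, 3 SD over the compound average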;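 note: 0% = DMSO untreated cells without growth and 100% = 10 µM 1-NA-PP1 full growth; higher means more yeast growth rescued from 5-FOA killing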); conditions: S. cerevisiae cbk1-as DSE1-URA3 strain, 5-FOA growth OD615, 2 d; at 50 µM; stronger effect = higher value
[16] = H69AR cells + 2 uM doxorubicin, measured here: viability with 2 uM doxorubicin, stronger effect = lower value
[17] = H69AR cells, compound alone cytotoxicity

Receptor tyrosine-protein kinase erbB-2 (Homo sapiens), sequence (P04626 whole entry, looked up): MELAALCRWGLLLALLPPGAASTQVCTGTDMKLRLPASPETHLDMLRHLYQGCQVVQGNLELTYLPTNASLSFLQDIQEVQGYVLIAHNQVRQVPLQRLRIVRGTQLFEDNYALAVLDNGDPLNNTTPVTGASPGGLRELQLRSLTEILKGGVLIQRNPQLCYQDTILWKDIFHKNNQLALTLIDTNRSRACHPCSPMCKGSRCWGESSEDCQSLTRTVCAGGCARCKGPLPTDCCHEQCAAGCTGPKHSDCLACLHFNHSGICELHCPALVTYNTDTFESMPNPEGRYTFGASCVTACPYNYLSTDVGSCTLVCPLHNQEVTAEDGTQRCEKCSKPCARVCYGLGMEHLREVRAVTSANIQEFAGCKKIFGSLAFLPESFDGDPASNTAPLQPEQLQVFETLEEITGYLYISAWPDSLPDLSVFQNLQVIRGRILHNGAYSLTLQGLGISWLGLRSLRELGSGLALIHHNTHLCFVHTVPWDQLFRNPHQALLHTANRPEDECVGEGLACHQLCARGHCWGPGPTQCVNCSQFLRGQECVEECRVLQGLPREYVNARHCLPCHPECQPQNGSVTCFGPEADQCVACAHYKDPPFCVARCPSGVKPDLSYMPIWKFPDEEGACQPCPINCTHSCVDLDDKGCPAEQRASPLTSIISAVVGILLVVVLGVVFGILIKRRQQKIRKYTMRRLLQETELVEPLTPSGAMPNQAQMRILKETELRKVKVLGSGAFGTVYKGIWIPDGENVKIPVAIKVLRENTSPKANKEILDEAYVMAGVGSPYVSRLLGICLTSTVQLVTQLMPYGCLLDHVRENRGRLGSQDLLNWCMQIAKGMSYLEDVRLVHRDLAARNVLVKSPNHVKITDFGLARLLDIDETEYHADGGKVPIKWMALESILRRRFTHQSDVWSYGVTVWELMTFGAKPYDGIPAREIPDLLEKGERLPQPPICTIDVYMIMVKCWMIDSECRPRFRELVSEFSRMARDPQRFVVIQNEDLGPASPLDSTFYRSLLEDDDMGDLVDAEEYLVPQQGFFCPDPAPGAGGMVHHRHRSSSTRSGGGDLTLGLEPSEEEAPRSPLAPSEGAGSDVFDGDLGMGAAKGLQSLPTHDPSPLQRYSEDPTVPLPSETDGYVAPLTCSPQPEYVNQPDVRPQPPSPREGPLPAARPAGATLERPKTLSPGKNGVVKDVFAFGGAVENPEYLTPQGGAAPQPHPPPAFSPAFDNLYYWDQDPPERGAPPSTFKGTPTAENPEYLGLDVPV

Structure (SMILES)	viability [1]	Her2 level [2]	viability [3]	viability [4]	viability [5]	differential viability (reversal) ([6]; H69AR cells + 2 uM doxorubicin)	viability [6, 16]	viability [6, 17]	inhibition [7]	inhibition [8]	growth inhibition [9]	growth inhibition [10]	viability increase [11]	viability [12]	viability [13]	inhibition [14]	RAM network inhibition [15]
c1ccn2c(SCc3ccc4c(c3)OCCO4)nnc2c1	108%	108% (inactive)	108% (inactive)	93.8% (inactive)	92.1% (inactive)	0.37% (inactive)	91.7%	92.1%	-3.47% (inactive)	1.67% (inactive)	6.86% (inactive)	12.2% (inactive)	-0.85% (inactive)	96.6% (inactive)	99.2% (inactive)	0.305% (inactive)	5.34% (inactive)
Nc1nc2n(n1)C(c1cccc(Br)c1)CC(c1ccccc1)N2 (stereo not drawn)	93.5%	103% (inactive)	93.5% (inactive)	82% (inactive)	88.8% (inactive)	-9.83% (inactive)	98.7%	88.8%	-3.33% (inactive)	0.83% (inactive)	-6.41% (inactive)	12.7% (inactive)	-1.81% (inactive)	97.1% (inactive)	86% (inactive)	1.22% (inactive)	12.1% (inactive)
CC(=O)Nc1ccc(N=Cc2ccc[nH]2)cc1	97.5%	87.5% (inactive)	97.5% (inactive)	95.3% (inactive)	88.5% (inactive)	-1.47% (inactive)	90%	88.5%	1.28% (inactive)	-5.5% (inactive)	-11.4% (inactive)	-5.65% (inactive)	-1.9% (inactive)	90.7% (inactive)	92.8% (inactive)	0.435% (inactive)	3.68% (inactive)
CCOC(=O)N1CCC(c2cc(=O)n3[nH]c(C)c(-c4ccc(F)cc4)c3n2)CC1	67%	80.5% (inactive)	67% (inactive)	7% (active)	21.3% (active)	-44.2% (inactive)	65.5%	21.3%	0.38% (inactive)	-0.33% (inactive)	2.81% (inactive)	9.87% (inactive)	0.52% (inactive)	15.8% (active)	19.7% (active)	0.04% (inactive)	0.41% (inactive)
O=C(O)c1ccccc1S(=O)(=O)NCC(O)COc1ccc(Br)cc1 (stereo not drawn)	102%	84.5% (inactive)	102% (inactive)	119% (inactive)	99.9% (inactive)	6.29% (inactive)	93.6%	99.9%	-2.47% (inactive)	-1.17% (inactive)	-17.1% (inactive)	-22.2% (inactive)	0.84% (inactive)	97.9% (inactive)	100% (inactive)	1.09% (inactive)	7.5% (inactive)
COc1cccc(-c2nc(CS(=O)(=O)CC(=O)NCc3ccc(Cl)cc3)c(C)o2)c1	72.5%	71% (inactive)	72.5% (inactive)	42.8% (inactive)	87.9% (inactive)	10.1% (inactive)	77.8%	87.9%	0.4% (inactive)	-2.3% (inactive)	-8.85% (inactive)	-2.68% (inactive)	-3.55% (inactive)	87.1% (inactive)	89.3% (inactive)	2.36% (inactive)	5.41% (inactive)
COc1ccc(C2CC(c3cccs3)n3nc(N)nc3N2)cc1 (stereo not drawn)	113%	102% (inactive)	113% (inactive)	89.3% (inactive)	91.4% (inactive)	7.99% (inactive)	83.4%	91.4%	-2.4% (inactive)	-6.39% (inactive)	2.05% (inactive)	17% (inactive)	-1.71% (inactive)	94.2% (inactive)	82.2% (inactive)	0.275% (inactive)	8.26% (inactive)
COc1ccc(-c2nnc(SCC(=O)NC(C)c3ccccc3)o2)cc1 (stereo not drawn)	94%	102% (inactive)	94% (inactive)	82% (inactive)	100% (inactive)	5.95% (inactive)	94.4%	100%	1.87% (inactive)	2.33% (inactive)	-4.83% (inactive)	-1.46% (inactive)	-3.41% (inactive)	90.8% (inactive)	89.8% (inactive)	1.37% (inactive)	6.94% (inactive)
CNC(=O)c1ccccc1NC(=O)c1c(O)c2c([nH]c1=O)CCCC2	112%	79% (inactive)	112% (inactive)	98.9% (inactive)	109% (inactive)	8.66% (inactive)	99.9%	109%	-1.71% (inactive)	0.48% (inactive)	-17.1% (inactive)	-10.1% (inactive)	-2.56% (inactive)	88.9% (inactive)	94.5% (inactive)	1.7% (inactive)	3.36% (inactive)
COc1ccc(N2CCN(C(=O)c3c(-c4ccccc4)noc3C)CC2)cc1	91.5%	108% (inactive)	91.5% (inactive)	94.4% (inactive)	88.1% (inactive)	-4.69% (inactive)	92.8%	88.1%	0.51% (inactive)	4% (inactive)	-9.57% (inactive)	-10.4% (inactive)	-2.79% (inactive)	94.4% (inactive)	90.3% (inactive)	0.795% (inactive)	4.5% (inactive)
O=C(c1cc2ccccc2oc1=O)N1CCN(c2ccc(N3CCOCC3)nn2)CC1	98%	118% (inactive)	98% (inactive)	88.5% (inactive)	101% (inactive)	7.39% (inactive)	93.9%	101%	-0.77% (inactive)	-2% (inactive)	5.29% (inactive)	-7.26% (inactive)	-1.81% (inactive)	101% (inactive)	96.6% (inactive)	0.885% (inactive)	-0.58% (inactive)
COc1cc(C2NC(=O)NC(C)=C2C(=O)OCC2CCCO2)ccc1O (stereo not drawn)	90.5%	86.5% (inactive)	90.5% (inactive)	94.4% (inactive)	103% (inactive)	5.47% (inactive)	97.4%	103%	-6.08% (inactive)	-2.13% (inactive)	-7.94% (inactive)	-14.9% (inactive)	-1.14% (inactive)	91.1% (inactive)	88.3% (inactive)	1.59% (inactive)	1.93% (inactive)
COc1ccc(NC(=O)C2Cc3ccccc3C(=O)O2)cc1 (stereo not drawn)	90%	92.5% (inactive)	90% (inactive)	104% (inactive)	91.8% (inactive)	5.95% (inactive)	85.9%	91.8%	-2.53% (inactive)	-1.67% (inactive)	1.22% (inactive)	1.67% (inactive)	0.31% (inactive)	105% (inactive)	104% (inactive)	1.79% (inactive)	3.16% (inactive)
CC(C)C(C(=O)Nc1ccc2c(c1)OCCO2)N1C(=O)c2ccccc2C1=O (stereo not drawn)	91%	102% (inactive)	91% (inactive)	99.8% (inactive)	104% (inactive)	8.75% (inactive)	94.8%	104%	0.77% (inactive)	-10.7% (inactive)	-11.7% (inactive)	-13.3% (inactive)	-0.14% (inactive)	99.1% (inactive)	97.7% (inactive)	1.34% (inactive)	2.58% (inactive)
O=C(C1CCN(c2nnc(-n3cccc3)s2)CC1)N1CCc2ccccc2C1	88%	93.5% (inactive)	88% (inactive)	58.6% (inactive)	77.9% (inactive)	1.77% (inactive)	76.1%	77.9%	-0.26% (inactive)	-6% (inactive)	1.58% (inactive)	1.25% (inactive)	-1.4% (inactive)	97% (inactive)	94.1% (inactive)	3.21% (inactive)	6.43% (inactive)
COc1c(S(=O)(=O)n2nc(C)cc2C)ccc(Cl)c1Cl	98%	101% (inactive)	98% (inactive)	101% (inactive)	98% (inactive)	-1.02% (inactive)	99%	98%	-2.76% (inactive)	2.33% (inactive)	-5.31% (inactive)	8.94% (inactive)	1.75% (inactive)	95.8% (inactive)	86.2% (inactive)	1.5% (inactive)	2.6% (inactive)
CCN(CC)c1ccc(NC(=O)CN2C(=O)CC(C)(C)S(=O)(=O)c3ccccc32)c(C)c1	102%	111% (inactive)	102% (inactive)	102% (inactive)	84.8% (inactive)	-7.56% (inactive)	92.4%	84.8%	-4.8% (inactive)	0.83% (inactive)	-6.69% (inactive)	-16.1% (inactive)	-4.31% (inactive)	63.6% (inactive)	78.1% (inactive)	1.72% (inactive)	3.26% (inactive)
Cc1ccc(-c2noc(CN3CCN(c4ccccc4F)CC3)n2)cc1	89.5%	95.5% (inactive)	89.5% (inactive)	121% (inactive)	92.5% (inactive)	-3.02% (inactive)	95.5%	92.5%	1.87% (inactive)	-1.5% (inactive)	1.99% (inactive)	-1.21% (inactive)	-2.06% (inactive)	93.3% (inactive)	92.4% (inactive)	-0.38% (inactive)	3.79% (inactive)
CN(C)CCCN1C(=O)c2oc3ccc(Cl)cc3c(=O)c2C1c1cccnc1 (stereo not drawn)	100%	90.5% (inactive)	100% (inactive)	96.7% (inactive)	83% (inactive)	3.07% (inactive)	79.9%	83%	-2.93% (inactive)	3.5% (inactive)	-2.16% (inactive)	4.2% (inactive)	-1.8% (inactive)	93.5% (inactive)	92.7% (inactive)	0.22% (inactive)	-2.19% (inactive)
